± gives the standard deviation of the averaged measurements.
How the values were obtained:
Experiment in all cases: cell proliferation (confluence) relative to DMSO control; higher = less growth inhibition
Details in all cases: 5 uM; 6 d
BT549 = tested on: BT549
How it was run: (§1)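 Confluence of triple-negative breast cancer cell lines was measured by phase-contrast imaging on an IncuCyte ZOOM and normalised to DMSO-only wells. Cells went into 384-well plates at 500 per well and, after adhering, were exposed to epigenetic chemical probes in DMSO at a final 5 μM for 6 d. A ×10 objective was used, and images were analysed with Incucyte 2016 software.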

CAL120 = tested on: CAL120
How it was run: as §1

HCC1143 = tested on: HCC1143
How it was run: as §1

HCC1395 = tested on: HCC1395
How it was run: as §1

HCC153 = tested on: HCC153
How it was run: as §1

HCC1806 = tested on: HCC1806
How it was run: as §1

HCC38 = tested on: HCC38
How it was run: as §1

HCC70 = tested on: HCC70
How it was run: as §1

Hs578-T = tested on: Hs578-T
How it was run: as §1

MB157 = tested on: MB157
How it was run: as §1

SUM149-PT = tested on: SUM149-PT
How it was run: as §1

SUM159-PT = tested on: SUM159-PT
How it was run: as §1

SMILES | cell proliferation (BT549) [%] | cell proliferation (CAL120) [%] | cell proliferation (HCC1143) [%] | cell proliferation (HCC1395) [%] | cell proliferation (HCC153) [%] | cell proliferation (HCC1806) [%] | cell proliferation (HCC38) [%] | cell proliferation (HCC70) [%] | cell proliferation (Hs578-T) [%] | cell proliferation (MB157) [%] | cell proliferation (SUM149-PT) [%] | cell proliferation (SUM159-PT) [%]
CNCCN1CCC(OCc2ccccc2)CC1 | 98.25 ± 0.81 | 97.25 ± 0.95 | 96.6 ± 1.6 | 99.984 ± 0.0095 | 60.3 ± 10 | 73.6 ± 7.1 | 99.63 ± 0.28 | 88.5 ± 12 | 97.85 ± 0.92 | 93.3 ± 5.4 | 72.8 ± 18 | 99.906 ± 0.052
CCC(=O)N1CCOc2c(cc(-c3ccc(OC)c(OC)c3)cc2OC[C@H]2CCCN(C)C2)C1 | 98 ± 1.1 | 98.2 ± 1.5 | 99.31 ± 0.35 | 99.981 ± 0.0043 | 65.2 ± 5.7 | 79 ± 6.8 | 99.89 ± 0.02 | 92.5 ± 7.2 | 97.28 ± 0.62 | 94.2 ± 4.5 | 29.9 ± 7.1 | 99.985 ± 0.014
O=C(NCC(=O)N1CCCC1)Nc1ccc2cnccc2c1 | 97.4 ± 1.4 | 98.79 ± 0.98 | 97.5 ± 2 | 99.815 ± 0.096 | 63 ± 9.2 | 82.8 ± 2.7 | 99.873 ± 0.048 | 94.9 ± 5.1 | 96.4 ± 1.6 | 94.3 ± 5.8 | 76.9 ± 9.1 | 99.995 ± 0.0035
COc1ccc(CCc2nc3cc(-c4c(C)noc4C)ccc3n2C[C@H](C)N2CCOCC2)cc1Cl | 98.71 ± 0.76 | 99.636 ± 0.017 | 98.527 ± 0.086 | 99.941 ± 0.031 | 48.7 ± 1.4 | 82.67 ± 0.12 | 99.927 ± 0.017 | 99.75 ± 0.26 | 96.9 ± 1 | 90.6 ± 2.1 | 34.4 ± 3.4 | 99.994 ± 0.0041
O=C([C@@H](Cc1cccc(C(F)(F)F)c1)NS(=O)(=O)c1cc(F)c2c(c1)CCNC2)N1CCCC1 | 98.6 ± 1.6 | 97.2 ± 1.3 | 97.9 ± 1.8 | 99.978 ± 0.021 | 79.2 ± 12 | 86.9 ± 14 | 99.44 ± 0.59 | 96.1 ± 2.5 | 94.3 ± 4.3 | 82.3 ± 15 | 87.4 ± 7.1 | 99.992 ± 0.0088
Clc1cc2c(NC3CCCC3)nnc(-c3ccncc3)c2cc1Cl | 99.863 ± 0.055 | 83.4 ± 7.1 | 99.1 ± 1.1 | 99.965 ± 0.029 | 87.7 ± 5.4 | 98.95 ± 0.87 | 99.63 ± 0.21 | 99.12 ± 0.58 | 97.48 ± 0.54 | 98.8 ± 1.5 | 64.6 ± 19 | 99.992 ± 0.0029
CCCc1cc(C)[nH]c(=O)c1CNC(=O)c1cc(-c2ccnc(N3CCN(C)CC3)c2)cc2c1cnn2C(C)C | 99.876 ± 0.081 | 94.6 ± 4 | 99.63 ± 0.27 | 99.992 ± 0.007 | 88.3 ± 2.3 | 99.64 ± 0.32 | 99.73 ± 0.33 | 97.6 ± 2.6 | 97.34 ± 0.48 | 95.1 ± 5.6 | 61.1 ± 10 | 99.976 ± 0.033
COc1cc(C#N)ccc1S(=O)(=O)Nc1ccc2c(c1)cc(C)c(=O)n2C | 98 ± 1.4 | 98.97 ± 0.3 | 97 ± 1.3 | 99.962 ± 0.051 | 54.9 ± 7.1 | 76.1 ± 12 | 98.81 ± 0.89 | 95.8 ± 5 | 97.33 ± 0.58 | 92.5 ± 6.8 | 59.5 ± 7.1 | 99.963 ± 0.039
CC(C)N(CCCNC(=O)Nc1ccc(C(C)(C)C)cc1)C[C@H]1O[C@@H](n2cc(Br)c3c(N)ncnc32)[C@H](O)[C@@H]1O | 99.955 ± 0.014 | 98.5 ± 1.1 | 99.74 ± 0.16 | 99.977 ± 0.024 | 85.8 ± 4.9 | 99.862 ± 0.055 | 99.891 ± 0.042 | 93.6 ± 4.6 | 96.1 ± 1.3 | 89.1 ± 3.2 | 76 ± 6.9 | 99.997 ± 0.0024
Cc1cc(=O)n(C)c2cc(N3C(=O)CC[C@H](NS(=O)(=O)CC(C)C)[C@H]3c3ccc(Cl)cc3)ccc12 | 98.62 ± 0.82 | 98.85 ± 0.5 | 99.53 ± 0.27 | 99.99 ± 0.01 | 55.4 ± 11 | 81.7 ± 5.8 | 99.02 ± 0.89 | 85.8 ± 9.3 | 98.75 ± 0.26 | 71 ± 19 | 82.6 ± 16 | 99.951 ± 0.055
CCOC(=O)CCNc1cc(N2CCc3ccccc3CC2)nc(-c2cccnc2)n1 | 99.38 ± 0.4 | 94.6 ± 4.8 | 99.33 ± 0.49 | 99.887 ± 0.094 | 82.7 ± 3.2 | 99.75 ± 0.15 | 99.31 ± 0.31 | 98 ± 1.6 | 96.1 ± 2.3 | 96.1 ± 2.9 | 96 ± 3.5 | 99.982 ± 0.0074
O=C(NC[C@H](O)CN1CCc2ccccc2C1)c1ccnc(NC2CCC2)c1 | 81.4 ± 7.7 | 90 ± 7.5 | 75.1 ± 4.7 | 99.47 ± 0.48 | 37.2 ± 9.6 | 37.5 ± 4.5 | 67.8 ± 1.2 | 95 ± 2 | 89.7 ± 4.3 | 66.5 ± 2.1 | 36.7 ± 2.9 | 99.876 ± 0.038
COc1cc2c(NC3CCN(C(C)C)CC3)nc(C3CCCCC3)nc2cc1OCCCN1CCCC1 | 99.51 ± 0.12 | 81.6 ± 8.8 | 98.93 ± 0.9 | 99.3 ± 0.76 | 89 ± 4.7 | 99.53 ± 0.2 | 99.86 ± 0.072 | 98.64 ± 0.65 | 98.1 ± 1.1 | 67.8 ± 16 | 91.8 ± 8.8 | 99.996 ± 0.0018
CCCc1cc(C)n(C)c(=O)c1CN(C)C(=O)c1cc(-c2ccc(N3CCN(C(C)C)CC3)nc2)cc2c1cnn2C(C)C | 99.971 ± 0.015 | 93.4 ± 3.8 | 99.3 ± 0.59 | 99.983 ± 0.016 | 84.6 ± 3.8 | 99.889 ± 0.049 | 99.77 ± 0.13 | 97.3 ± 2.3 | 97.89 ± 0.81 | 87.5 ± 6.8 | 84.2 ± 10 | 99.997 ± 0.0012
CCCOc1ccn2c(C(C)=O)cc(-c3ccccc3S(C)(=O)=O)c2c1 | 99.1 ± 0.35 | 99.03 ± 0.55 | 98.2 ± 1 | 99.968 ± 0.022 | 53 ± 5.5 | 81.9 ± 6.8 | 99.1 ± 0.59 | 92.2 ± 7.6 | 97.6 ± 0.9 | 76.8 ± 20 | 88.7 ± 8.8 | 99.983 ± 0.013
CC(C)Oc1ccc(-c2c[nH]cc2CN(C)CCN)cc1 | 90.4 ± 3.7 | 99.34 ± 0.54 | 97.6 ± 0.99 | 99.982 ± 0.016 | 59.3 ± 2.6 | 80.7 ± 11 | 99.56 ± 0.26 | 94.5 ± 2.1 | 95.4 ± 1.7 | 93.7 ± 4.8 | 67.6 ± 13 | 99.843 ± 0.074
